# Measurements from PubChem BioAssay AID720551 (National Center for Advancing Translational Sciences (NCATS), 2013).
# The campaign covered roughly 340,000 compounds. About 1,300 (0.38%) were called active. The list comes from a sample in which actives are over-represented; it also holds similar structures and randomly drawn compounds. A number with no mark means an inactive call.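 How the source made its calls: active means maximum activity change below -70%; inconclusive means maximum activity change between -70% and -50%; inactive means maximum activity change above -50%.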
# Biological target: Voltage-gated inwardly rectifying potassium channel KCNH2 (Homo sapiens) (UniProt Q12809)
# Sequence (Q12809 whole entry, looked up): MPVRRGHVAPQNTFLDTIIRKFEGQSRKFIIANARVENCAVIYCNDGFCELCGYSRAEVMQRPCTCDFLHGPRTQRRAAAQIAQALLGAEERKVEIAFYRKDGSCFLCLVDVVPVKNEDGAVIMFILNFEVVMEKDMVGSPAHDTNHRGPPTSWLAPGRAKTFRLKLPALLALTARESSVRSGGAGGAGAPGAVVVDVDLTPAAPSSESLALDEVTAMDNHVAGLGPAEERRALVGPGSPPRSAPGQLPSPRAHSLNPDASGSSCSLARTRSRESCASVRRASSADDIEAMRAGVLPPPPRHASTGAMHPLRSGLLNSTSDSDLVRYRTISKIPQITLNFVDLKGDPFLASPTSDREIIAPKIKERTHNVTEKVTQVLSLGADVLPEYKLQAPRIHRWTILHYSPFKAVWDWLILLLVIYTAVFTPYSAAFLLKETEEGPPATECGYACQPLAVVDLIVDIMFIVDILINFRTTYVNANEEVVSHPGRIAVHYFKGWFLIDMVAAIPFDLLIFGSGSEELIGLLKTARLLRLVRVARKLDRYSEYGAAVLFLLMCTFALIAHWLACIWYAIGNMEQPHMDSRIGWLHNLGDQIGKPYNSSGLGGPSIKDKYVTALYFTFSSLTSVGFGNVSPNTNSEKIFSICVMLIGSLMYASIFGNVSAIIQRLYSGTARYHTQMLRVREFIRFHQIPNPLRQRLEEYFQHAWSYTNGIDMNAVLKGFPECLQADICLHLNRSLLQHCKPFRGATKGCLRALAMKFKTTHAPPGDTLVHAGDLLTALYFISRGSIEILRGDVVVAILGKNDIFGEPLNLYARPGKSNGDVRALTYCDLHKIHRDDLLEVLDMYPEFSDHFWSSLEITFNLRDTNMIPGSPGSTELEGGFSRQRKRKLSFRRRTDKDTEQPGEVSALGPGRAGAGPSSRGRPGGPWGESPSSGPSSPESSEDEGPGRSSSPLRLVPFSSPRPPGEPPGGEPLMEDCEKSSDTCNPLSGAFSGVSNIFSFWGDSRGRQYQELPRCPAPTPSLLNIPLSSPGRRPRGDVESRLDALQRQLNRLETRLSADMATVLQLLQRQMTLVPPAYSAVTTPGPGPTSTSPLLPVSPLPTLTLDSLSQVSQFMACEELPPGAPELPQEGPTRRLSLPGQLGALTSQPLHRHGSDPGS
# Test: qHTS for Inhibitors of KCHN2 3.1: Wildtype qHTS
# Details: U2OS, BacMam KCNH2, thallium flux FluxOr; at 1.84 µM; hits give low values
# Description: Many antipsychotic drugs that inhibit the neurotransmitter dopamine also bind to hERG1 channel which might help explain their antipsychotic activity but also produces cardiac side effects. The discovery of the novel KCNH2 3.1 isoform offers a potential new target for the development of antipsychotic drugs without cardiac side effects. This proposal will use a high throughput thallium flux assay developed for KCNH2 to screen compounds that modulate the activity of KCNH2 3.1. The wild type KCNH2 channel will also be screened in parallel to help define the selective modulators of this KCNH2 3.1 potassium channel. The resulting compounds will be validated in electrophysiology experiments. The availability of animal models will allow future testing in vivo for effects on memory and other aspects of animal physiology linked with psychosis. NIH Chemical Genomics Center [NCGC] NIH Molecular Libraries Probe Centers Network [MLPCN] MLPCN Grant: MH096539 Assay Submitter (PI): James Barrow, Johns Hopkins University, Lieber Institute for Brain Development
# U2OS cells were resuspended in cell media containing 10% fetal calf serum (FCS) at a concentration of 2 million cells / mL. The solution was treated with the Wild-type virus at 2.03 x 10^8 / mL and allowed to incubate at room temperature in the dark. After 4 hours of incubation, DMEM + 10% fetal bovine serum (FBS) was added to the cell solution. Three microliter was then dispensed into a 1536 tissue culture treated black assay plates which were incubated overnight at 37 C. Two microliter of loading buffer (HBSS + HEPES + Red40 dye quencher + FluxOr dye) was added and the assay plates were incubated for 45 min at room temperature in the dark. […] A stimulation buffer was added to the plate and the second kinetic read (2 min) was obtained. The rate constant was calculated from the kinetic reads and normalized to the positive and negative DMSO controls.
# On the % scale 0 is the no-effect control and ±100 the full control effect.
row,Compound,activity change
1,CC(=NCC1CCCO1)c1c(O)n(-c2ccccc2)c(=O)[nH]c1=O (stereo not given),-12.8%
2,O=Cc1cn(Cc2ccc(F)cc2Cl)c2ccccc12,0.945%
3,CCOC(=O)C1(Cc2ccc(Cl)cc2)CCN(C(C)CCn2cccn2)CC1 (stereo not given),-90.9% (active)
4,CNC(=O)O/N=C(\N)Cc1csc2ccc(Cl)cc12,-2.66%
5,CC(Cc1ccccc1)NCCC(c1ccccc1)c1ccccc1 (stereo not given),-106% (active)
6,O=C1NC(=O)C(CCOc2ccccc2)(CCc2ccccc2)C(=O)N1,-6.81%
7,NCC(O)c1ccc(O)cc1 (stereo not given),2.77%
8,NCCc1ccc(S(=O)(=O)F)cc1,-7.95%
9,CC1(C)Cc2c(C#N)c(N3CCNCC3)nc(-c3ccco3)c2CS1,-1.97%
10,CCOC(=O)C1(CCc2ccccc2)CCN(Cc2ccco2)CC1,-42.5%
